{"source": "PubChem BioAssay (Tox21)", "note": "Records with an inconclusive call do not appear. The source made the active and inactive calls. Unless noted, calls follow the shape of the dose curve; as a rule, active = well fitted cell-killing curve with a large enough effect in the repeat runs; inconclusive = weak or mixed curves, or effect the other way; inactive = no such curve, though single readings can be large or run the other way. % is scaled to controls: 0 for no effect and ±100 for the full control effect.", "data": [{"biological_target": "Bile acid receptor (Homo sapiens) (UniProt Q96RI1)", "sequence (Q96RI1 whole entry, looked up)": "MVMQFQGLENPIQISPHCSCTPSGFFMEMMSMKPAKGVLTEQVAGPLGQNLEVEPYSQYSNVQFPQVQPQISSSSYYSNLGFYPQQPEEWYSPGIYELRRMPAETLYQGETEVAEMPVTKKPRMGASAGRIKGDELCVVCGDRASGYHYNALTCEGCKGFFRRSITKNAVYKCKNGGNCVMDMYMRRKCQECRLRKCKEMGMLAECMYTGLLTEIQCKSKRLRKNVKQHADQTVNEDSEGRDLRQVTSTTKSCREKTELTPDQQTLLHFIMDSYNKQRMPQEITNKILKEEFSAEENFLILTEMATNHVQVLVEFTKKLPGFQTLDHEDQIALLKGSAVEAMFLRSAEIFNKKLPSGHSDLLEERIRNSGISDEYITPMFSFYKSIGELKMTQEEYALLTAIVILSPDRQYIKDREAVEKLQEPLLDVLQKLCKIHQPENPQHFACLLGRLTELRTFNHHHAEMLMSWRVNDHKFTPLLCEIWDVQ", "assay": "qHTS assay to identify small molecule antagonists of the farnesoid-X-receptor (FXR) signaling pathway (AID 743217; active = well fitted inhibition curve with a large enough effect in the signal ratio in the repeat runs, not every such curve was filed as active; the % refers to the signal ratio)", "conditions": "HEK293T FXR-UAS-bla, beta-lactamase ratio, CDCA-stimulated, 16 h; series mostly up to 62.6 µM; activity change, negative = inhibition: at the top concentration", "in_short": "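FXR-UAS-bla HEK 293T cells (beta-lactamase reporter) given compound plus chenodeoxycholic acid (50 uM final), 16 h at 37C. LiveBLAzer B/G FRET substrate added for 2 h at room temperature; fluorescence read.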", "values": [{"smiles": "CC(C)c1ccc2c(C(C)C)cc(C(C)C)c(S(=O)(=O)O)c2c1", "activity change, negative = inhibition": "9.09% [at 81.1 µM] (inactive)"}, {"smiles": "OCCC1CCCCN1", "note": "(centres undefined)", "activity change, negative = inhibition": "1.08% [at 81.1 µM] (inactive)"}, {"smiles": "CC1(C)CCC(C)(C)c2cc(NC(=O)c3ccc(C(=O)O)cc3)ccc21", "activity change, negative = inhibition": "-1.69% (inactive)"}, {"smiles": "CC(C)CC=O", "activity change, negative = inhibition": "-1.6% (inactive)"}, {"smiles": "CCCCCCCCCO", "activity change, negative = inhibition": "6.73% (inactive)"}, {"smiles": "FC(F)(F)C(F)(F)C(F)(F)C(F)(F)C(F)(F)C(F)(F)CCI", "activity change, negative = inhibition": "4% (inactive)"}, {"smiles": "C#CCOC(=O)[C@@H](C)Oc1ccc(Oc2ncc(Cl)cc2F)cc1", "activity change, negative = inhibition": "-4.51% (inactive)"}, {"smiles": "CCOC(=O)C1=NN(c2ccccc2)C(=O)C1", "activity change, negative = inhibition": "1.93% (inactive)"}, {"smiles": "CN1CCN(C2=Nc3ccccc3Sc3ccc(Cl)cc32)CC1", "activity change, negative = inhibition": "0.858% (inactive)"}, {"smiles": "O=C(O)Cc1sc(-c2ccccc2)nc1-c1ccc(Cl)cc1", "activity change, negative = inhibition": "2.07% (inactive)"}, {"smiles": "CN(C(=O)CCCOc1ccc2[nH]c(=O)ccc2c1)C1CCCCC1", "activity change, negative = inhibition": "1.13% (inactive)"}, {"smiles": "CN(C)CCCNCCCN", "activity change, negative = inhibition": "5.92% (inactive)"}, {"smiles": "N#Cc1c(F)cccc1F", "activity change, negative = inhibition": "-7.98% (inactive)"}]}, {"system": "not listed separately", "assay": "qHTS assay to identify small molecule agonists of the farnesoid-X-receptor (FXR) signaling pathway - cell viability counter screen (AID 743218); also: nearly all actives have a fitted effect of over 45% in size", "conditions": "FXR-bla HEK293T viability, CellTiter-Glo luminescence, 16 h; series mostly up to 62.6 µM; viability change, negative = cytotoxic: at the top concentration", "in_short": "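FXR-UAS-bla HEK 293T cells exposed to compounds for 16 h at 37C. Cytotoxicity read in the same wells by CellTiter-Glo luminescence after 30 min at room temperature, following the beta-lactamase FRET read.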", "values": [{"smiles": "CC(C)c1ccc2c(C(C)C)cc(C(C)C)c(S(=O)(=O)O)c2c1", "viability change, negative = cytotoxic": "-21.2% [at 81.1 µM] (inactive)"}, {"smiles": "Cc1cc(C)c(S(=O)(=O)O)cc1N=Nc1cc(S(=O)(=O)O)c2ccccc2c1O", "viability change, negative = cytotoxic": "-20.6% (inactive)"}, {"smiles": "OCCC1CCCCN1", "note": "(centres undefined)", "viability change, negative = cytotoxic": "-16.3% [at 81.1 µM] (inactive)"}, {"smiles": "CC1(C)CCC(C)(C)c2cc(NC(=O)c3ccc(C(=O)O)cc3)ccc21", "viability change, negative = cytotoxic": "3.48% (inactive)"}, {"smiles": "CC/C(=C\\C(=N/O)C(N)=O)C(C)[N+](=O)[O-]", "note": "(centres undefined)", "viability change, negative = cytotoxic": "-3.24% (inactive)"}, {"smiles": "Cl/C(=C\\n1cncn1)c1ccc(Cl)cc1Cl", "viability change, negative = cytotoxic": "8.98% (inactive)"}, {"smiles": "CC(C)CC=O", "viability change, negative = cytotoxic": "14% (inactive)"}, {"smiles": "CCCCCCCCCO", "viability change, negative = cytotoxic": "1.23% (inactive)"}, {"smiles": "CN(C)CCCOc1nn(Cc2ccccc2)c2ccccc12", "viability change, negative = cytotoxic": "-20% (inactive)"}, {"smiles": "FC(F)(F)C(F)(F)C(F)(F)C(F)(F)C(F)(F)C(F)(F)CCI", "viability change, negative = cytotoxic": "10.9% (inactive)"}, {"smiles": "O=C(Cl)c1c(Cl)cccc1Cl", "viability change, negative = cytotoxic": "12.9% [at 81.1 µM] (inactive)"}, {"smiles": "CC(=O)CC(=O)c1ccccc1", "viability change, negative = cytotoxic": "-2.47% [at 81.1 µM] (inactive)"}, {"smiles": "CC(=O)O[C@@H]1C(=O)O[C@@H]2[C@H]1OC(=O)[C@@H]2OC(C)=O", "viability change, negative = cytotoxic": "2.61% (inactive)"}, {"smiles": "CC1=CCC(C(C)C)C=C1", "note": "(centres undefined)", "viability change, negative = cytotoxic": "-17.4% (inactive)"}, {"smiles": "C#CCOC(=O)[C@@H](C)Oc1ccc(Oc2ncc(Cl)cc2F)cc1", "viability change, negative = cytotoxic": "15.7% (inactive)"}, {"smiles": "CCOC(=O)C1=NN(c2ccccc2)C(=O)C1", "viability change, negative = cytotoxic": "-13.2% (inactive)"}, {"smiles": "CCCCCCOC(=O)CCC", "viability change, negative = cytotoxic": "15.3% (inactive)"}, {"smiles": "CCCCCc1ccc(N)cc1", "viability change, negative = cytotoxic": "-19.4% (inactive)"}, {"smiles": "CCN(CC)CCc1nc(-c2ccccc2)no1", "viability change, negative = cytotoxic": "0.658% (inactive)"}, {"smiles": "O=C(O)Cc1sc(-c2ccccc2)nc1-c1ccc(Cl)cc1", "viability change, negative = cytotoxic": "13.5% (inactive)"}, {"smiles": "C[C@H](CCC(=O)O)[C@H]1CC[C@H]2[C@@H]3[C@H](O)C[C@@H]4C[C@H](O)CC[C@]4(C)[C@H]3CC[C@]12C", "viability change, negative = cytotoxic": "-15.9% (inactive)"}, {"smiles": "CN(C(=O)CCCOc1ccc2[nH]c(=O)ccc2c1)C1CCCCC1", "viability change, negative = cytotoxic": "19% (inactive)"}, {"smiles": "CN(c1nccc(=O)[nH]1)C1CCN(c2nc3ccccc3n2Cc2ccc(F)cc2)CC1", "viability change, negative = cytotoxic": "0.701% (inactive)"}, {"smiles": "CC(C)CCCCCCOC(=O)c1ccc(C(=O)OCCCCCCC(C)C)c(C(=O)OCCCCCCC(C)C)c1", "viability change, negative = cytotoxic": "2.59% (inactive)"}, {"smiles": "Cc1ccc2c(ccc3ccccc32)c1", "viability change, negative = cytotoxic": "6.01% [at 81.1 µM] (inactive)"}, {"smiles": "CCCCOC(=O)/C=C\\C(=O)OCCCC", "viability change, negative = cytotoxic": "-10.7% [at 81.1 µM] (inactive)"}, {"smiles": "CN(C)CCCNCCCN", "viability change, negative = cytotoxic": "2.65% (inactive)"}, {"smiles": "OC(CCN1CCCCC1)(c1ccccc1)C1CCCCC1", "note": "(centres undefined)", "viability change, negative = cytotoxic": "-18.7% (inactive)"}, {"smiles": "CC(=O)[C@@]1(O)CC[C@H]2[C@@H]3C[C@H](C)C4=CC(=O)CC[C@]4(C)[C@H]3CC[C@@]21C", "viability change, negative = cytotoxic": "23.6% (inactive)"}, {"smiles": "CC(C)(C)C(=O)OCOP(=O)(COCCn1cnc2c(N)ncnc21)OCOC(=O)C(C)(C)C", "viability change, negative = cytotoxic": "-10.7% (inactive)"}, {"smiles": "N#Cc1c(F)cccc1F", "viability change, negative = cytotoxic": "-26.5% (inactive)"}]}]}
